Compound activity from PubChem.
Sampled rows, rich in hits. Any-hit rate of the full collection: about 3.3%.
Sm TGR inh = inhibitors of Schistosoma mansoni thioredoxin glutathione reductase | Q962Y6 | purified TGR, DTNB reduction, TNB absorbance 405 nm | Potency, µM (titrated, usually from 114 µM), for inactives: at the highest dose activity change, negative = inhibition, hits mostly inhibitors | actives 3% (n = 360,000); further: nearly all actives have a fitted effect of over 60% in size
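TGR 20 nM + NADPH 100 uM (dispensed conc.), cpd preinc 15 min RT; start with NADPH (500 uM addition) then DTNB (15 mM addition). Kinetic TNB absorbance, 405 nm filter. Four-parameter Hill fit across titration.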
RE007 growth inh = less growth of the S. pombe RE007 Vpr strain | actives 0.21% (n = 360,000) | S. pombe RE007 Vpr strain, BacTiter-Glo ATP luminescence, 24 h | AID 651644 | Potency, µM (top dose mostly 92.2 µM), for the others: at the highest dose activity change, negative = less growth, usual class: inhibitors; active means well fitted falling curve with a large enough effect; inconclusive means small, poorly fitted or top-dose-only effect; inactive means no such curve, though single readings can be large or run the other way; further: nearly all actives have a fitted effect of over 50% in size
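Fission yeast strain RE007, carrying one chromosomally integrated HIV-1 vpr copy, was seeded at OD 0.01 in PMG+AL medium with 23 nL pinned compound. After 24 h at 30 °C and 99% humidity, viability was read by BacTiter-Glo luminescence.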
LmPK inh = inhibitors of Leishmania mexicana pyruvate kinase. Potency, µM (series often up to 57.5 µM), for the others: at the highest dose activity change, negative = inhibition, usual class: inhibitors. actives 0.37% (n = 290,000). purified LmPK, Kinase-Glo ATP luminescence, 1 h. Q27686. AID 1721
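0.1 nM LmPK, 0.5 mM PEP, 0.1 mM ADP; 50 mM imidazole pH 7.2, 7 mM MgCl2, 50 mM KCl; 1 h RT. Kinase-Glo luminescence readout, normalized to no-enzyme (full inhibition) and uninhibited wells.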
Giardia FBPA inh = blocks Giardia fructose-bisphosphate aldolase activity | A8B2U2 | purified Giardia FBPA | Potency, µM (highest dose often 59.6 µM), inactives show at the highest dose activity, negative = inhibition, most hits filed as inhibitors | actives 0.71% (n = 290,000) | AID 2451; further: nearly all actives have a fitted effect of over 55% in size
Target sequence (A8B2U2 whole entry, looked up): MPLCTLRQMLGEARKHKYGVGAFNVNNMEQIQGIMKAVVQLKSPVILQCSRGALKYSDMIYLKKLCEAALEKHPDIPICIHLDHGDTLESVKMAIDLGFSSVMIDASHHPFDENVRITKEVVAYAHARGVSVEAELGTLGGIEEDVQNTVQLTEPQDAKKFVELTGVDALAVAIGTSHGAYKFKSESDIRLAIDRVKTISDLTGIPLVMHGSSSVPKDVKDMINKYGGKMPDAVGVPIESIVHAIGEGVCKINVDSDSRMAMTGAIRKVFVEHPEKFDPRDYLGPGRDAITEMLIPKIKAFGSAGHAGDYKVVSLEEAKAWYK
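40 nM FBPA preincubated 10 min at RT with compound (up to 57.5 uM final), then substrate plus GAPDH/TPI/NAD/arsenate coupling and diaphorase/resazurin added. Fluorescence read after 20 min at RT, 525/598 nm.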
TbPYK inhibitor = blocks Trypanosoma brucei pyruvate kinase; Q57TT1; TbPYK enzyme, Kinase-Glo Plus ATP luminescence, 45 min; Potency, µM (highest dose often 76.8 µM), for inactives: at the highest dose activity, negative = inhibition, actives largely listed as inhibitors; actives 0.12% (n = 410,000); AID 624173; further: nearly all actives have a fitted effect of over 50% in size
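TbPYK + substrate in 50 mM TEA pH 7.2, 100 mM KCl, 10 mM MgCl2, 0.05% BSA, 0.01% Tween-20; cpd pinned; ADP 130 uM final; 45 min RT; Kinase-Glo Plus 10 min; luminescence endpoint.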
An asterisk follows results filed as active; u = inconclusive; x = no result given; [ ] = another dose, or the depositor's remark. Unless noted, the call rests on the fitted dose curve; in most records, active means well fitted curve in the direction sought with a large enough effect; inconclusive means small, poorly fitted or top-dose-only effect, or another doubt; inactive means no such curve, though single readings can be large; an effect the other way counts as inactive or inconclusive. On the % scale 0 is the no-effect control and ±100 the full control effect; potency means the concentration at half of the fitted maximal effect.

SMILES	Sm TGR inh	RE007 growth inh	LmPK inh	Giardia FBPA inh	TbPYK inhibitor
O=C(Nc1ccc(SC(F)F)cc1)c1ccc(F)cc1	-1%	-2%	-3%	-19%	-2%
CC[n+]1c(/C=C/c2cc([N+](=O)[O-])ccc2O)ccc2ccccc21	0%	-20%	-3%	-18%	-15%
Cc1ccccc1-c1noc(-c2ccccc2C(=O)NCc2ccco2)n1	13µM*	4%	2%	0%	-11%
Cn1c(=O)c(C(=O)NNC(=O)c2ccc(Br)cc2)c(O)c2ccccc21	-21%	28µM*	0%	12%	0%
O=C(c1ccc(Cl)cc1)[C@@H]1[C@@H]2C(=O)N(c3ccc(Cl)cc3)C(=O)[C@@H]2C2c3ccccc3C=NN21 (stereo partly specified)	1%	-12%	0%	-4%	-1%
CCC(=O)Nc1ccc(C=C(C(C)=O)C(C)=O)cc1	u	-1%	-6%	3%	-2%
CCOC(=O)[C@H]1[C@H]2COc3ccc(OC)cc3[C@@H]2N2C(=O)CN(Cc3ccc(OC)cc3)C(=O)[C@@]12C	50µM*	0%	x	x	0%
O=C(Nc1nnc(-c2ccc(Cl)cc2)o1)c1ccc(N2C(=O)CCC2=O)cc1	3%	-3%	1%	23%	-6%
COc1cc(/C=C/C(=O)OCC(=O)Nc2oc(C)c3c(C)n[nH]c(=O)c23)ccc1OC(F)F	22µM*	-14%	x	x	-18%
O=C(c1ccc(Br)cc1)c1cc2ccc(O)cc2oc1=O	35µM*	1%	-1%	1%	-11%
Nc1ccccc1SC(CC(=O)c1ccccc1)c1ccccc1 (stereo unspecified)	x	-28%	x	x	-15%
Cc1cccc(N(C)S(=O)(=O)c2ccc3c(c2)NC(=O)CC(=O)N3)c1	5%	-4%	4%	4%	5%
COCCCNC(=O)c1c(NC(=O)c2nc(S(C)(=O)=O)ncc2Cl)sc2c1CCCC2	5.6µM*	x	x	x	1%
CSc1cccc(NC(=S)N2CCC(N(C)C3CCCCCC3)CC2)c1	50µM*	-5%	0%	0%	4%
CCOC(=O)/C=C/C(=O)Nc1ccc(S(=O)(=O)Nc2nccs2)cc1	45µM*	4%	-3%	-10%	-6%
COc1ccc(C2=NCC(=O)N(CC(=O)NCc3ccco3)c3sc4c(c32)CCCC4)cc1	u	-2%	2%	-3%	4%
CC(=O)Nc1sc2c(c1CN1CCN(c3ccc(F)cc3)CC1)CCCC2	-2%	31%	4%	-2%	3%
Cc1ccc(-n2cc(CNCCN3CCOC3=O)c(-c3cccc(C)c3)n2)cc1	22µM*	-5%	0%	2%	10%
CC(=O)c1cccc(NC(=O)c2cc(-c3ccco3)nc3ccccc23)c1	25µM*	-17%	0%	-1%	7%
COc1ccc(/C=C/C(=O)NC(=S)Nc2ccc(S(=O)(=O)Nc3cc(C)on3)cc2)cc1	-29%	1%	-2%	u	2%
C[C@H]1CN([C@@H](C)CO)C(=O)c2cc(/C=C/c3ccccc3)cnc2O[C@H]1CN(C)C(=O)c1cccc(F)c1	x	-1%	x	x	-1%
CN(C)CCCN1C(=O)c2cccc3c(Br)ccc(c23)C1=O	8.9µM*	-12%	6%	0%	-2%
CC1(OC(=O)CCc2ccccc2)C(=O)C=C2C=C(c3ccc(C#N)cc3)N(Cc3ccccc3)C=C2C1=O (stereo unspecified)	u	14%	-7%[11.5 µM]	u	1%
Cc1c(Cl)ccc2c1NC(=O)[C@]21N[C@@H](CCC(N)=O)[C@H]2C(=O)N(c3ccc(F)cc3)C(=O)[C@H]21	13µM*	-9%	1%	3%	-2%
COC(=O)c1nc(NC(=O)C(C)(C)C)n[nH]1	32µM*	-6%	-10%	0%	2%
SMILES	Sm TGR inh	RE007 growth inh	LmPK inh	Giardia FBPA inh	TbPYK inhibitor
CCN(CC)S(=O)(=O)c1cccc(-c2n[nH]c(=S)n2CC(C)C)c1	-2%	0%	u	5%	8.9µM*
CC(=O)c1ccc(NC(=O)CN2CCN(S(=O)(=O)c3ccc4c(c3)OCCO4)CC2)cc1	x	-11%	x	x	7%
CCOc1ccc(NC(=S)N/N=C(\C)Cc2ccc(OC)cc2)cc1	6%	17%	1%	-10%	3%
Cc1c(CCOC(=O)C23CC4CC(CC(C4)C2)C3)sc[n+]1CC#N	4.5µM*	-13%	0%	-2%	2%
O=C(/C=C/c1ccco1)OCn1nnc2ccccc2c1=O	22µM*	-11%	0%	2%	-2%
CN1CCC(N(C)C(=O)NC2CCCCC2)CC1	-1%	-8%	-4%	5%	-4%
